Compound activity from PubChem.
HT1080 IDH1KD tx: kills HT-1080 cells with IDH1 knockdown; HT-1080 IDH1 knockdown viability, ATP luminescence, 48 h; Potency, µM (doses to about 46.1 µM), for inactives: top-dose activity, negative = toxicity, usual class: cytotoxic; hit rate 2% among 360,000;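 further: 0% = DMSO wells and -100% = cell-free medium wells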
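Cytotoxicity counter-line: IDH1KD HT-1080, 48 h, CellTiter-Glo. Curves classed by r2, magnitude and activity.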
MCF10A rereplic: DNA re-replication induction in MCF 10a cells. AID 624296. hit rate 2.9% among 350,000. Potency, µM (titrated, usually from 46.1 µM), inactives show at the top dose activity, positive = re-replication, most hits filed as activators. MCF 10A DNA re-replication, Hoechst nuclear intensity, 48 h; further: % of control where 0% means no effect; nearly all actives have a fitted effect of over 50% in size
KB-V1 MDR tox: KB-V1 MDR subline cytotoxicity; KB-V1 MDR cells viability, CellTiter-Glo, 72 h; Potency, µM (highest dose often 46.1 µM), actives largely listed as cytotoxic; hit rate 3.4% among 400,000; further: on the % scale 0 is the no-effect control and ±100 the full control effect; nearly all actives have a fitted effect of over 60% in size
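Cells of the MDR subline KB-V1 are plated, dosed with compound at multiple concentrations, and incubated 72 h at 37 degrees C; CellTiter-Glo is then added and luminescence read after 10 min.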
HT1080NT lethal: kills 2HG-producing HT-1080-NT fibrosarcoma cells; HT-1080-NT fibrosarcoma viability, CellTiter-Glo ATP luminescence, 48 h; hit rate 1.6% among 360,000; Potency, µM (top dose mostly 46.1 µM), without a hit: at the top dose activity, negative = less viability, actives largely listed as cytotoxic;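 further: NT is the 2HG producing partner of a matched IDH1 knockdown line; 0% = DMSO-treated cells and -100% = media-only wells without cells; nearly all actives have a fitted effect of over 55% in size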
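Toxicity toward the 2HG-producing NT line was scored as %Activity, normalised to DMSO and no-cell wells, from CellTiter-Glo luminescence after 48 hours' treatment.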
SW480 rereplic: DNA re-replication induction in SW480 cells. SW480 DNA re-replication, Hoechst DNA content imaging, 48 h. AID 624297. hit rate 1.8% among 340,000. Potency, µM (doses to about 46.1 µM), without a hit: at the highest dose re-replication activation, actives largely listed as activators; further: % of control where 0% means no effect; nearly all actives have a fitted effect of over 55% in size
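SW480 cells exposed to compounds for 48 hr at 37 C, 5% CO2, then Hoechst-stained 40 min. Nuclear DNA content imaged by fluorescence scanning (405 nm excitation, 500-530 nm emission); re-replication scored as increased high-intensity nuclei.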
KB-3-1 cytotox: kills parental KB-3-1 adenocarcinoma cells; KB-3-1 viability, CellTiter-Glo ATP luminescence, 72 h; Potency, µM (titrated, usually from 46.1 µM), actives largely listed as cytotoxic; hit rate 1.4% among 400,000; further: on the % scale 0 is the no-effect control and ±100 the full control effect; nearly all actives have a fitted effect of over 60% in size
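Using CellTiter-Glo luminescence, growth of non-resistant KB-3-1 adenocarcinoma cells is assessed 72 h after pin-tool compound addition at 37 °C. Normalized responses across the concentration series yield fitted curves.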
Active calls of the source: *; i = inactive; u = inconclusive; x = no result shown; [ ] = remark or other dose. Only some compounds are listed: those with a hit (about 7.9% of all), similar ones and a draw of the others. The call rests on the fitted dose curve; in most records, active means well fitted curve in the direction sought with a large enough effect; inconclusive means small, poorly fitted or top-dose-only effect, or another doubt; inactive means no such curve, though single readings can be large; an effect the other way counts as inactive or inconclusive. Potency means the concentration at half of the fitted maximal effect.

SMILES	HT1080 IDH1KD tx	MCF10A rereplic	KB-V1 MDR tox	HT1080NT lethal	SW480 rereplic	KB-3-1 cytotox
CCOC(=O)c1c(C)[nH]c(C(=O)NNC(=O)c2ccccc2)c1C	17%	-12%	i	8%	-4%	i
CCN(CC)c1ccc(NC(=O)COc2ccccc2C)cc1S(=O)(=O)Nc1ccccc1OC	16%	-3%	u	18%	3%	i
CCOC(=O)N1CCN(C(=O)COc2ccc3c(c2)C(=O)CC2(CCN(C(C)=O)CC2)O3)CC1	13%	-3%	i	3%	-7%	i
COc1ccc(-c2cc(C(=O)OCC(=O)c3c(N)n(C)c(=O)n(C)c3=O)c3ccccc3n2)cc1	12%	9%	i	20%	-26%	i
CCCNc1nc(NCc2ccccc2OC)c2cnn(C)c2n1	x	x	i	x	x	u
CC(=O)N1CCc2c(sc(NC(=O)C3CC3)c2-c2nc3ccccc3s2)C1	u	23µM*	i	u	u	u
CC(C)NC(=O)CC(=O)Nc1ccc2nc3n(c(=O)c2c1)CCCCC3	x	x	u	x	x	i
Cc1cc(Cl)ccc1OCC(=O)Nc1ccncc1	-11%	16µM*	u	u	-22%	i
Cc1c(Cc2ccccc2)c(=O)oc2c(CN(C)C)c(O)c(Cl)cc12	-26%	18µM*	9.2µM*	-2%	-6%	u
CCCCCCc1nc2ccccc2c(=O)n1NC(=O)c1c(O)c2c(n(CC(C)C)c1=O)CCCC2	-30%	22%	18µM*	-13%	17%	21µM*
COc1ccc(Cc2nnc(SCC(=O)Nc3ncc(C)s3)o2)cc1	-4%	0%	u	-4%	11%	u
Nc1nc(N2CCN(C(=O)c3ccco3)CC2)nc2ccc(Br)cc12	-13%	u	21µM*	u	-82%	u
Nc1ccc2nc(-c3ccccc3)sc2c1	u	26µM*	u	u	u	16µM*
Cc1cc(C(=O)N/N=C/c2ccc(Cl)c([N+](=O)[O-])c2)c(C)n1-c1ccc(F)cc1	21µM*	12µM*	u	u	17%	5.8µM*
COC(=O)C1=CN(c2ccc3c(c2)OCO3)C(N)=C(C#N)C1c1ccccc1 (stereo not given)	12µM*	x	2.9µM*	18µM*	x	7.3µM*
Cc1cccc(NC(=S)NC2CCCC2)c1C	-2%	6%	i	5%	-12%	i
COc1ccc(OC)c2sc(N3CCN(C(=O)c4ccc5ncsc5c4)CC3)nc12	-13%	-6%	i	-20%	-524%	i
CC(C)c1ccc(N(C(=O)c2snc(C(N)=O)c2N)C(C(=O)NCC2CCCO2)c2ccc(N(C)C)cc2)cc1 (stereo not given)	u	u	21µM*	-15%	2%	u
Clc1ccc(CN2CCN(c3ncnc4scc(-c5cccs5)c34)CC2)cc1	-29%	u	13µM*	-19%	-3%	u
Cc1cc(C)cc(NC(=O)C2CCC(CNC(=O)[C@@H]3Cc4ccccc4CN3)CC2)c1 (stereo not given in full)	-4%	u	i	2%	18µM*	i
Cc1nc2ncccn2c1-c1csc(Nc2ccc(N(C)C)cc2)n1	u	u	u	u	u	0.012µM*
COc1ccc(-n2c(=O)c3c4c(sc3n(Cc3ccccc3C)c2=O)CCCC4)c(OC)c1	x	x	i	x	x	i
COc1ccc(Cc2c(-c3ccco3)nc3ccc(Cl)cn23)c(C)c1	u	x	i	-24%	x	i
COc1ccc(Nc2oc(-c3ccc(Cl)cc3)nc2C#N)cc1	u	16µM*	u	u	u	4.6µM*
CCOc1ccc(N(CC(=O)Nc2ccccc2OC)S(=O)(=O)c2ccccc2)cc1	1.6µM*	u	1µM*	2.1µM*	2.3µM*	4.6µM*
SMILES	HT1080 IDH1KD tx	MCF10A rereplic	KB-V1 MDR tox	HT1080NT lethal	SW480 rereplic	KB-3-1 cytotox
CC(=O)c1cccc(OCc2cc(C(=O)N3CCC(N4CCCCC4)CC3)no2)c1	10%	14%	i	14%	-3%	i
COc1ccc(C(C)=O)cc1Cn1c(C)c(C(=O)NCc2cccc(C)c2)sc1=O	6%	x	u	5%	x	i
O=C(CSc1nnnn1-c1ccccc1)Nc1ccc(N2CCOCC2)c(Cl)c1	-4%	1%	i	1%	10%	i
CCN(Cc1ccccc1)C(=O)c1cc2c(OC)c(OC)c(OC)cc2[nH]1	-2%	19%	i	-14%	-1%	i
CC(C)c1ccc(CC(=O)N2CCC2(C)C(=O)Nc2ccccc2)cc1 (stereo not given)	-19%	x	i	-7%	x	i
NC(Cc1ccc(C(F)(F)F)cc1)c1csc(Nc2cc(NCc3ccco3)ncn2)n1 (stereo not given)	16µM*	x	i	23µM*	x	i
Cc1cccc(/C=N/NC(=O)c2ccc(NC(=O)c3ccc(Cl)cc3)cc2)n1	18µM*	7%	i	18µM*	0%	u
CCN(CC)c1ccc(/C=N/NC(=S)NCc2ccc(OC)cc2)cc1	-18%	10µM*	i	-8%	u	i
CCC1(c2ccc(F)cc2)NC(=O)N(CC(=O)Nc2ccc(N3CCCCC3)cc2)C1=O (stereo not given)	-6%	1%	23µM*	-7%	1%	i
CC(=O)Nc1cc(-c2cccc(C(=O)NCCN(C)C)c2)cn2c(-c3ccc(C(C)=O)cc3)cnc12	u	x	i	18µM*	x	u
Cc1ccc(NC(=O)c2cc(N3C(=O)C=CC3=O)ccc2N2CCOCC2)cc1Cl	16µM*	16µM*	i	-3%	u	i
CN(C(=O)C1CCC1C(=O)O)c1nc(-c2ccc(Cl)s2)cs1 (stereo not given)	0%	-10%	i	0%	12%	i
CN1/C(=C/C=C(/C#N)C(N)=O)C(C)(C)c2ccccc21	5.8µM*	5µM*	u	5.8µM*	6.3µM*	2.6µM*
CCCSc1nnc2n(-c3cccc(C)c3)c(=O)c3c4c(sc3n12)CCCC4	x	x	23µM*	x	x	u
